Measured values from publication PMC5540273 (PLoS ONE, 2017).

system: JAK3(JH1domain-catalytic); details: concentration: 1 μM,replicates: in singlicate; n = 1
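Also: KINOMEscan kinase panel screen.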

First: Cn1ccc2ncnc(Oc3ccc(NC(=O)Nc4cnn(C(C)(C)C)c4)c(Cl)c3)c21
Second: Cn1ccc2ncnc(Oc3ccc(NC(=O)Nc4cc(C(C)(C)C)on4)c(Cl)c3)c21
The “%Inh” value of the first is higher: 15% for the first, 6% for the second.

Going from COc1cc2ncn(-c3cc(OCC4CCCCC4)c(C(N)=O)s3)c2cc1OC [GSK204559] to C[C@@H](Oc1cc(-n2cnc3cc(-c4cnn(C)c4)ccc32)sc1C(N)=O)c1ccccc1Cl [GSK580432], the “%Inh” value rises from 0% to 96.9%.

COc1cccc(CNC(=O)NC2CCN(c3ccnc(Nc4cc(OC)c(OC)c(OC)c4)n3)C2)c1 (stereo not shown) [GSK1379765] and COC(=O)c1cccc(NC(=O)NC2CCN(c3ccnc(Nc4cc(OC)c(OC)c(OC)c4)n3)C2)c1 (stereo not shown) [GSK1379767] are the same in “%Inh” value: 0% for the first, 0% for the second.

First: Cn1ccc2ncnc(Oc3ccc(NC(=O)Nc4cccc(C(F)(F)F)c4)c(F)c3)c21
Second: Cn1ccc2ncnc(Oc3ccc(NC(=O)Nc4cccc(C(F)(F)F)c4)c(Cl)c3)c21
The “%Inh” value of the first is higher: 29% for the first, 25% for the second.

Compared with CNC(=O)c1ccccc1Nc1nc(Nc2cccc(CS(C)(=O)=O)c2)ncc1C.O=CO [GSK1520489], CC(=O)Nc1nc2cnc(Nc3cc(NC(=O)c4cccc(CC(C)(C)C#N)c4)ccc3C)nc2s1 is lower in “%Inh” value: 99.9% for the first, 0% for the second.

Going from COc1cc(Nc2nccc(N3CCC(NC(=O)c4cccc(C#N)c4)C3)n2)cc(OC)c1OC (stereo not shown) [GSK1379751] to COc1ccc(Nc2nccc(N3CCC(NC(=O)c4cccc(C#N)c4)C3)n2)cc1 (stereo not shown) [GSK1379730], the “%Inh” value falls from 22% to 0%.

Cc1ccn2nc(-c3ccc(F)cc3)c(-c3ccncc3)c2c1.Cl [GW457859] and Cc1cccc2c(-c3ccncc3)c(-c3ccc(F)cc3)nn12.Cl [GW461487] are the same in “%Inh” value: 0% for the first, 0% for the second.

CN1CCN(CCNc2nc3cc(Oc4ccc(NC(=O)Nc5cc(C(F)(F)F)ccc5F)cc4)ccc3[nH]2)CC1.Cl.Cl [GW768504] and COC(=O)Nc1nc2cc(Oc3ccc(NC(=O)Nc4cc(C(F)(F)F)ccc4Cl)cc3)ccc2[nH]1.Cl [GW697465] are the same in “%Inh” value: 0% for the first, 0% for the second.

Compared with NC(=O)c1ccc(-c2cc3ncnc(SCC(=O)O)c3s2)cc1, NC(=O)Nc1sc(-c2ccc(F)cc2)cc1C(N)=O [GW789449] is higher in “%Inh” value: 22% for the first, 96.1% for the second.

CC(=O)c1c(-c2ccncc2)[nH]c(-c2ccncc2)c1C [GW493036] and Cc1ccc2c(-c3ccnc(Nc4ccc(C(F)(F)F)cc4)n3)cnn2n1 [GW819776] are the same in “%Inh” value: 0% for the first, 0% for the second.

First: O=C(Nc1cccc(C(F)(F)F)c1)c1cccc(Oc2ccc3nccn3n2)c1
Second: O=C(Nc1ccccc1)c1cccc(Oc2ccc3nccn3n2)c1
The “%Inh” value of the first is higher: 8% for the first, 6% for the second.

Compared with Cl.c1ccc(Oc2ccc(Nc3ccnc4cc(-c5ccc(CN6CCNCC6)o5)ccc34)cc2)nc1 [GW567142], Cc1n[nH]c2cc(Nc3ccnc(Nc4cccc(CN5CCOCC5)c4)n3)ccc12 [GW682569] is higher in “%Inh” value: 0% for the first, 79% for the second.

Going from O=C(Nc1ccc(Oc2ccc3nc(NC(=O)C4CC4)cn3n2)c(F)c1)c1cccn(-c2ccccc2)c1=O to Cc1ccc(C(=O)Nc2ccc(Oc3ccc4nc(NC(=O)C5CC5)cn4c3)c(F)c2)c(=O)n1-c1ccccc1, the “%Inh” value rises from 0% to 15%.

Compared with Cl.Cl.NC[C@H](CC1CCCCC1)NC(=O)c1ccc(-c2ccnc3[nH]ccc23)s1 [GSK1581428], O=C(NCC1CC1)c1ccc(-c2cc(C(=O)NC3CC3)ccc2F)cc1 [GW810445] is lower in “%Inh” value: 99.7% for the first, 0% for the second.

CC(C(=O)NC1CCN(c2ccnc(Nc3ccc(F)cc3)n2)C1)c1ccc(Cl)cc1 (stereo not shown) [GSK1379713] and CN1CCN(CCCNc2nccc(-c3c(-c4ccc(F)cc4)nn4cc(C(N)=O)ccc34)n2)CC1 [GW622475] are the same in “%Inh” value: 0% for the first, 0% for the second.

Compared with CCN1CCN(CCCC(=O)Nc2n[nH]c3nc(-c4ccc(O)cc4)c(Br)cc23)CC1 [SB-731579], CC(C)S(=O)(=O)N1CCN(Cc2ccc3c(c2)nc(NC(=O)c2ccsc2)n3C[C@H](O)c2ccccc2)CC1 [GW635815] is lower in “%Inh” value: 87% for the first, 54% for the second.

Going from Cc1nnc(-c2ccc3occ(-c4ccc(S(C)=O)cc4)c3n2)o1 (stereo not shown) to Nc1nccc(-c2ccc3c(N)n[nH]c3c2)n1 [GSK1034945], the “%Inh” value rises from 0% to 14%.

First: Cn1ccc2ncnc(Oc3ccc(NC(=O)Nc4ccnc(C(F)(F)F)c4)c(Cl)c3)c21
Second: Cn1ccc2ncnc(Oc3ccc(NC(=O)Nc4cncc(C(F)(F)F)c4)c(Cl)c3)c21
The “%Inh” value of the first is higher: 2% for the first, 0% for the second.

CCn1c(-c2nonc2N)nc2cncc(Br)c21 [SB-738004] was tested, and the “%Inh” value was 62%.
